Hits are enriched below; roughly 4% of the tested compounds scored in any of these assays.
NR3A LBD binder: modulators (binders) of human NR3A ligand-binding domain | NR3A LBD differential scanning fluorimetry, Tm shift; 0% = protein alone, 100% = glycine-bound protein | Tm shift relative to glycine control, % at 25 µM | hit rate 2.5% among 340,000 | AID 1259313;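 active = melting temperature shift of at least 10% of the positive control shift, at one fixed dose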
FAS-TE inh: inhibitors of human fatty acid synthase thioesterase domain; P49327; recombinant FAS-TE, OMFH fluorogenic substrate, fluorescence endpoint; inhibition, % at 15 µM; hit rate 0.67% among 360,000;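 active = compounds whose normalised, plate-corrected inhibition of enzyme fluorescence in the single-dose primary screen is 50% or more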
ADAM17 inh: ADAM17 inhibition, QFRET primary screen; P78536; recombinant ADAM17, EDANS/DABCYL FRET peptide cleavage; inhibition, % at 6.95 µM; hit rate 0.83% among 370,000;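 active = inhibition above the mean of compounds lying between control limits plus 3 SD, set per campaign, cut at about 8.5% in these data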
ADAM10 inh: inhibitors of human ADAM10; O14672; recombinant ADAM10, EDANS/DABCYL FRET peptide cleavage, 3 h; inhibition, % at 7 µM; hit rate 0.62% among 370,000; AID 720582;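 active = inhibition above a per-campaign cutoff equal to the mean of compounds falling between control-based bounds plus 3 SD, cut at about 20% in these data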
aDG glyco up: increases alpha dystroglycan glycosylation. hit rate 0.22% among 360,000. Pro5-aDG cells, alpha-DG glycosylation AlphaScreen (IIH6); 0% Pro5, 100% B10-LARGE cell signal. activation, % at 10 µM. AID 624168;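 active = activation of at least 8% versus controls, or a plate z-score of at least 8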;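 note: Pro5 are CHO cells carrying HIG-tagged alpha-DG that lacks glycosylation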
Hits are given with their value; i = inactive; nt = no result given.

SMILES	NR3A LBD binder	FAS-TE inh	ADAM17 inh	ADAM10 inh	aDG glyco up
COc1ccc(/C=C2/SC(=S)N(CCCC(=O)Nc3ccc(O)cc3)C2=O)cc1	13	i	i	i	i
CC(=O)Nc1ccc(NC(=O)C(C)OC(=O)CCN=C2NS(=O)(=O)c3ccccc32)cc1 (configuration not stated)	i	i	i	i	i
Nc1ccc(-c2nc3c(ccc4ccccc43)[nH]2)cc1	10.6	i	i	i	i
NC(=O)COC(=O)c1cccc(NS(=O)(=O)/C=C/c2ccccc2)c1	12	i	i	i	i
Cc1ncc(CO)c(/C=N/Nc2cccc(Cl)n2)c1O	15	i	i	i	i
Nc1cc(-c2ccc(Br)cc2)nn1S(=O)(=O)c1ccccc1	i	i	i	i	i
CCCCCCn1c(-c2ccco2)nc2oc3cc(OC)ccc3c(=O)c2c1=O	33	i	i	i	i
O=C(CSc1nc(-c2cccs2)cc(C(F)(F)F)n1)Nc1cc(OCC(F)(F)C(F)F)cc([N+](=O)[O-])c1	10	i	i	i	i
CCC/C(=N\NC(=O)CNC(=O)/C=C/c1ccco1)c1ccccc1	10	i	i	i	i
COC(=O)c1sccc1-c1ccc(C(=O)Nc2cccc(Cl)c2)o1	24	i	i	i	i
O=C(Nc1ccc(F)cc1)Nc1ccc2c(c1)OCO2	11	i	i	i	i
O=C(c1cnn2c(C(F)(F)F)cc(-c3ccco3)nc12)N1CCCCCC1	11	i	i	i	i
COc1cc(/C=N/NC(=O)c2ccncc2)ccc1OCC(=O)Nc1cccc([N+](=O)[O-])c1	i	i	i	i	i
CSc1nc2ccc(NC(=O)c3cccs3)cc2s1	20.2	i	i	i	i
CCOC(=O)c1c(NC(=O)CSc2nnc(-c3ccncc3)n2Cc2ccco2)sc(C)c1C	i	i	i	i	i
c1ccc2c3c([nH]c2c1)-c1[nH]ncc1CC3	30	i	i	i	i
O=C1CN(C(=O)COC(=O)C2CCN(S(=O)(=O)c3ccccc3C(F)(F)F)CC2)c2ccccc2N1	i	i	i	i	i
COc1cc(/C=N/NC(=O)C(Cc2c[nH]c3ccccc23)NC(=O)OCC(C)C)cc([N+](=O)[O-])c1O (configuration not stated)	i	i	i	i	i
N#C/C(=C\c1ccc(-c2cccc([N+](=O)[O-])c2)o1)C(=O)Nc1nc(-c2cccs2)cs1	11	i	i	i	i
O=C(O)c1ccccc1C(=O)NNC(=O)C(c1ccccc1)c1ccccc1	i	i	i	i	i
Cc1ccc(-c2sc(-c3ccccc3)nc2CC(=O)Nc2ccccc2F)cc1	i	i	i	i	i
CSc1ccccc1OCc1cc(C(=O)NCCn2nc(C)cc2C)no1	i	i	i	i	i
CSc1ccccc1NC(=O)COC(=O)c1ccccc1Cc1ccccc1	i	i	i	i	i
Cc1ccc2[nH]c(=O)c(CN(Cc3cccs3)C(=S)NCc3ccco3)cc2c1	12.5	i	i	i	i
O=C(c1ccco1)N1CCN(Cc2nnc(-c3ccccc3)o2)CC1	12	i	i	i	i
SMILES	NR3A LBD binder	FAS-TE inh	ADAM17 inh	ADAM10 inh	aDG glyco up
CC(=O)Nc1ccc(-c2nnc(SCC(=O)Nc3ccc4c(c3)oc3ccccc34)n2C)cc1	i	i	i	i	i
O=C(NN=Cc1c[nH]c2ccccc12)NN=Cc1c[nH]c2ccccc12	nt	i	i	i	i
C=CCn1c(SCC(=O)c2c(N)n(C3CC3)c(=O)[nH]c2=O)nnc1-c1ccoc1C	i	i	i	i	i
NC(=O)c1ccsc1NC(=O)COC(=O)CNC(=O)c1ccc(F)cc1	i	i	i	i	i
Cc1ccc(-c2cc(-c3ccc(F)cc3)n[nH]2)c(O)c1	11.8	i	i	i	i
CCCCOC(=O)c1ccc(O)cc1	i	i	i	i	i
O=C(/C=C/c1ccccc1Cl)Nc1ccc2c(c1)C(=O)NC2=O	i	i	i	i	i
O=C(Nc1ccc([N+](=O)[O-])cc1)Nc1ccc(N2CCOCC2)c2nonc12	18.1	i	i	i	i
CO/N=C/c1ccc(Sc2ccc(C)cc2)c([N+](=O)[O-])c1	i	i	i	i	i
CCn1c2ccccc2c2cc(/C=N/NC(=O)c3cc(O)cc(O)c3)ccc21	21	i	i	i	i
Cc1ccnc(Nc2nc(-c3ccc(O)cc3O)cs2)c1	40.0	i	i	i	i
Nc1nc(N)c2sc3nc(C(F)(F)F)cc(C(F)(F)F)c3c2n1	31.9	i	i	i	i
CN(N=O)c1ccc(CC2CCc3ccccc32)cc1 (configuration not stated)	15	i	i	i	i
C(=C\c1ccco1)/C1=NN(c2ccccc2)C(c2ccco2)C1 (configuration not stated)	i	i	nt	nt	7.2
CCOC(=O)C(C)Sc1nc2c(c(=O)[nH]c(=O)n2C)n1C/C=C(/C)Cl (configuration not stated)	11	i	i	i	i
Cc1ccc(CN2C(=O)c3ccccc3NC2c2cc(Br)ccc2O)cc1 (configuration not stated)	22	i	i	i	i
N#C/C(C(=O)Nc1ccc(Cl)cc1)=C(/S)Nc1ccccc1	32	i	i	i	i
O=C(N[C@H](C(=O)N1CCC[C@H]1C(=O)NCCc1ccccc1Cl)C1CCCCC1)C1CC1	nt	nt	i	i	nt
CCCN(CCO)CCCc1ccccc1	i	i	i	i	i
O=C(CCCCCN1C(=O)CCC1=O)Nc1ccc(Br)cc1F	11	i	i	i	i
CN(C)CCCn1c2c(c(SCC(=O)Nc3nccs3)nc1=O)CCC2	i	i	i	i	i
Cc1cc(C)n(-c2ccc(C(=O)OCC(=O)Nc3ccc(Cl)c(S(=O)(=O)N(C)C)c3)cc2)n1	i	i	i	i	i
COC(=O)/C=C1/SC(=NC(=O)c2cccc([N+](=O)[O-])c2)NC1=O	15.2	i	i	i	i
CCCCCc1cc(=O)c2ccccc2o1	53.0	i	i	i	i
O=C(NC(=S)Nc1ccccc1Br)C1CCCCC1	13	i	i	i	i
CSc1ccc(CN2C(=O)C(C)Oc3c(C(C)=O)cccc32)cc1 (configuration not stated)	nt	i	i	i	i
CC1=C(C(=O)NC2CCC(C)CC2)C2(CCC(C)CC2)OC1=O (configuration not stated)	13.5	i	i	i	i
COc1ccc(NC(=O)Nc2cc(C)cc(C)c2)cn1	i	i	i	i	i
Cn1nc(C(=O)N2CCN(S(=O)(=O)c3ccccc3)CC2)c2ccccc2c1=O	11.6	i	i	i	i

Source: PubChem BioAssay (several laboratories)
